Results on 45 compounds are retold here after PubChem BioAssay AID2685 (National Center for Advancing Translational Sciences (NCATS), 2010).

The campaign covered roughly 320,000 compounds. About 2,100 (0.66%) were called active. Inconclusive results (about 53%) are left out. Calls follow the shape of the dose curve; as a rule, active = well fitted inhibition curve with a large enough effect in the signal ratio, with a control signal flat (not every such curve was filed as active); inconclusive = small, poorly fitted or top-dose-only effect, or effect the other way, or a change in a side signal; inactive = flat fitted curve, though single readings scatter; the % refers to the signal ratio. The full list was thinned out, with actives kept by preference.
Potency is read from the fitted curve at half-maximal effect.

The test is described as follows: qHTS Assay for Lipid Storage Modulators in Drosophila S3 Cells.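 As to cell number change: cells counted by Cell Tracker Red CMTPX staining in the red channel.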 As to lipid storage change, negative = inhibition: % is scaled to controls: 0 for no effect and ±100 for the full control effect. As to conditions: BODIPY lipid droplet fluorescence, 18-24 h, cells fed with added oleic acid; cell number change: measured here: cell count max response; series mostly up to 46.1 µM; lipid storage change, negative = inhibition: at the top concentration. In outline:
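Drosophila S3 cells loaded with oleic acid (400 uM, as added) and compounds at several concentrations; lipid droplets imaged by 488-nm laser-scanning cytometry, 500–530 nm intensity and object ratio to cell channel. Percent activity normalized to 20 uM Triacsin C.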
On the technique in general: qHTS replaces the single test concentration by a dilution series.
In the case of `COc1ccc(C2=NC(C)(C)Cc3cc(OC)c(OC)cc32)cc1`, the “lipid storage change, negative = inhibition” value is 14.1% (inactive) and the cell number change is -1.73%.
With `COc1ccc(/C=C/C(=O)O)cc1S(=O)(=O)NC1CCS(=O)(=O)C1` (stereo not drawn), the “lipid storage change, negative = inhibition” value was 29% (inactive) and the cell number change is 23.6%.
On the same counts, the results for `Nc1nc(SCc2ccccc2Cl)nc2nc3c(cc12)CCCC3` are -0.358% (inactive) and -12.1%.
For the compound `CCCNc1c(NS(=O)(=O)c2ccc3c(c2)CCCC3)c(=O)oc2ccccc12`, the “lipid storage change, negative = inhibition” value was 13.3% (inactive) and the cell number change is -4.72%.
As for `CCOc1ccc(NC(=O)Nc2cccc(C(=O)O)c2)cc1`, the compound was classed as inactive and the cell number change was 14.2%.
Consider `CCOC(=O)COc1nc2c(c(-c3ccco3)c1C#N)CCc1ccccc1-2`, for which the “lipid storage change, negative = inhibition” value was 2.63% (inactive) and the cell number change amounted to 3.1%.
For `COc1ccccc1NS(=O)(=O)c1cccc(C(=O)NNC(=O)C(NC(N)=O)C(C)C)c1` (stereo not drawn), the result was inactive and the cell number change was -2.91%.
With `COc1cccc(NC(=O)COC(=O)CCn2c(C)csc2=O)c1`, the compound was called inactive and the cell number change amounted to -50%.
On to `COc1ccc(/C=N/NC(=O)c2nc(-c3ccccc3)cc(-c3ccccc3)n2)cc1`, for which the “lipid storage change, negative = inhibition” value was -12.8% (inactive) and the cell number change is -21.2%.
With `COC(=O)[C@H](CCSC)NC(=O)Nc1ccc(C)c(C)c1`, the Potency was 5.17 µM (active) and the cell number change is -12.2%.
Turning to `COc1cc(OC)c(CN2CCCCCCC2)cc1Br`, the Potency was 29.1 µM (active) and the cell number change was -11.5%.
Regarding `CC(=O)N1CCCc2cc(S(=O)(=O)NC(C(=O)NC3CCCCC3)C(C)C)ccc21` (stereo not drawn), the “lipid storage change, negative = inhibition” value was -0.23% (inactive) and the cell number change was 13.4%.
On to `CCOC(=O)c1cc(NC(=O)Cc2ccc(S(=O)(=O)N3CCOCC3)s2)cc(C(=O)OCC)c1`, for which the Potency is 1.16 µM (active) and the cell number change was -15.4%.
Consider `CC1(c2ccccc2Cl)NC(=O)N(CC(=O)NCCC2=CCCCC2)C1=O` (stereo not drawn), for which the compound was classed as inactive.
As for `Cc1ccc(OCc2cc(C(=O)N(C)Cc3cnn(-c4ccccc4C)c3)no2)cn1`, the Potency is 23.1 µM (active) and the cell number change is -11.8%.
Consider `CC(C)CCNC(=O)C1CCC(=O)N1CCc1ccccc1` (stereo not drawn), for which the “lipid storage change, negative = inhibition” value is 1.46% (inactive) and the cell number change was 19.8%.
The like results for `CC12CCC(c3c(C(=O)O)nn(-c4ccccc4)c31)C2(C)C` (stereo not drawn) were, in that order, -12.8% (inactive) and 7.24%.
Regarding `COc1ccc(Cl)cc1NC(=O)CN(C)C1CCCCC1`, the “lipid storage change, negative = inhibition” value was 10.9% (inactive) and the cell number change is -8.15%.
For the compound `Nc1c(Cl)cc(C2=NCCn3nc4cc([N+](=O)[O-])ccc4c32)cc1Cl`, the Potency was 5.17 µM (active) and the cell number change is 13.3%.
With `CC(C)NC(=O)CCCOc1ccc(Cl)cc1Cl`, the compound was called inactive and the cell number change was 5.02%.
The like results for `O=C(Nc1cc(Cl)ccc1Oc1ccccc1)C1=COCCO1` were, in that order, “inactive” and -27.8%.
In the case of `COC(=O)C1=C(C)N=C2SC(C#N)=C(N)N2C1c1cc(OC)c(OC)c(OC)c1` (stereo not drawn), the “lipid storage change, negative = inhibition” value is -7.72% (inactive) and the cell number change came to 2.55%.
In the case of `O=C(NNC(=O)c1cccc(S(=O)(=O)N2CCN(c3ccccc3)CC2)c1)c1ccc(Cl)cc1`, the “lipid storage change, negative = inhibition” value is 2.76% (inactive) and the cell number change is -1.16%.
In the case of `O=C(Nc1ccc(C2CC2(Cl)Cl)cc1)c1ccccc1Br` (stereo not drawn), the “lipid storage change, negative = inhibition” value is 20.5% (inactive) and the cell number change was 13.5%.
As to `O=C(Nc1ccc(-n2cc(Cl)cn2)cc1)c1ccncc1`, the “lipid storage change, negative = inhibition” value was -2.29% (inactive) and the cell number change amounted to 13%.
Consider `CCOC(=O)CNc1c(-c2ccc(O)cc2)nc2ccccn12`, for which the “lipid storage change, negative = inhibition” value was 21.7% (inactive) and the cell number change was 4.87%.
`CCCCc1cc(=O)oc2c(C)c(OCC(=O)NCCN3CCOCC3)ccc12`: the Potency was 8.2 µM (active) and the cell number change was -17%.
Consider `COC(=O)[C@@H]1C[C@@]2(O)[C@@H](O)[C@@H](O)[C@@H](O)C[C@H]2N1CC(c1ccccc1)c1ccccc1`, for which the “lipid storage change, negative = inhibition” value is -0.438% (inactive).
Regarding `Brc1ccccc1OCCNCc1ccccc1`, the compound was called inactive and the cell number change was 17.2%.
Turning to `Cc1ccc(S(=O)(=O)CCc2nc3ccccc3s2)cc1`, the “lipid storage change, negative = inhibition” value is 3.52% (inactive) and the cell number change was -0.805%.
On the same counts, the results for `NC1=NC(=O)C(CC(=O)c2ccc(Cl)cc2)S1` (stereo not drawn) are 3.54% (inactive) and -1.82%.
As to `NC(=O)c1ccsc1NC(=O)COC(=O)COc1ccccc1F`, the “lipid storage change, negative = inhibition” value is 8.92% (inactive) and the cell number change is -3.04%.
On the same counts, the results for `Cn1cc(Cl)c(C(=O)Nc2nc3ccc([N+](=O)[O-])cc3s2)n1` are 16.6% (inactive) and -2.18%.
On the same counts, the results for `CSCCC(NS(=O)(=O)c1ccccc1F)C(=O)NNC(=O)c1csc(N2CCOCC2)n1` (stereo not drawn) are 27.4% [at 0.0737 µM] (inactive) and -7.74%.
The like results for `COc1ccc(C2CC(C(F)(F)F)n3nc(C(=O)O)cc3N2)cc1OC` (stereo not drawn) were, in that order, -2.01% (inactive) and 20.6%.
In the case of `COc1cccc(CNC(=O)N[C@@H](C)C(=O)O)c1`, the “lipid storage change, negative = inhibition” value is -15.6% (inactive) and the cell number change is 1.68%.
On to `Cc1ccccc1NC(=O)CCc1nnc2ccc(N3CCC4(CC3)OCCO4)nn12`, for which the “lipid storage change, negative = inhibition” value is -6.37% (inactive) and the cell number change was 15.5%.
For the compound `Cc1cccc(C(=O)Nc2ccc(C)c(OC(=O)c3cccc(C)c3)c2)c1`, the “lipid storage change, negative = inhibition” value is 0.347% (inactive) and the cell number change is -20.4%.
Regarding `CC(C)c1nc2ccccc2n1CCC(=O)O`, the Potency was 16.4 µM (active) and the cell number change was -4.05%.
On to `CCCn1c(=O)[nH]c(=O)c2c1nc(-c1ccccc1OC(F)F)n2CCOC`, for which the result was inactive and the cell number change is 1.56%.
On the same counts, the results for `CCO[C@@H]1OC(C(=O)NC2CC2)=C[C@H](c2csc3ccccc23)[C@H]1CCCO` are “inactive” and 0.265%.
As to `Cc1cccc(NCc2ccc(Br)cc2)n1`, the “lipid storage change, negative = inhibition” value is 6.89% (inactive) and the cell number change is -13.5%.
For `CCc1cccc(OCC(=O)Nc2cc(S(=O)(=O)N3CCOCC3)ccc2N2CCCC2)c1`, the Potency was 13 µM (active) and the cell number change worked out at -12.1%.
Take `COC(=O)c1ccc(Cl)c(NC(=O)CN2CCN(Cc3ccccc3)CC2)c1`: the “lipid storage change, negative = inhibition” value is -0.436% (inactive) and the cell number change was found to be 2.04%.
Consider `COc1ccc(C2N=C(c3ccccc3)NC(c3ccccc3)=N2)cc1`, for which the “lipid storage change, negative = inhibition” value was 3.53% (inactive) and the cell number change was 1.5%.
